Source: PubChem
HP1b binding inh = HP1-beta chromodomain-methylated histone interaction inhibition | AlphaScreen HP1-beta / biotin-H3K9me3 peptide binding | Potency, µM (top dose mostly 114 µM), for inactives: top-dose activity change, negative = inhibition, hits mostly inhibitors | 390,000 tested, 0.56% active; further: potency means the concentration at half of the fitted maximal effect; nearly all actives have a fitted effect of over 70% in size
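HP1-beta protein (50 nM final) preincubated 30 min at room temperature with biotinylated H3(1-18)K9me3 peptide (50 nM) in PBS pH 7.4, 0.01% Tween-20, then compound added for 30 min. AlphaScreen streptavidin donor/nickel chelate acceptor beads (10 ug/mL final), 30 min dark, luminescence read.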
BAZ2B block = blocks human BAZ2B; Q9UIF8; AID 504333; Potency, µM (top dose mostly 114 µM), for inactives: at the top dose activity change, negative = inhibition, most hits filed as inhibitors; 360,000 tested, 4.4% active; AlphaScreen BAZ2B-H3K14Ac peptide displacement; further: potency means the concentration at half of the fitted maximal effect; on the % scale 0 is the no-effect control and ±100 the full control effect; nearly all actives have a fitted effect of over 60% in size
Target sequence (Q9UIF8 whole entry, looked up): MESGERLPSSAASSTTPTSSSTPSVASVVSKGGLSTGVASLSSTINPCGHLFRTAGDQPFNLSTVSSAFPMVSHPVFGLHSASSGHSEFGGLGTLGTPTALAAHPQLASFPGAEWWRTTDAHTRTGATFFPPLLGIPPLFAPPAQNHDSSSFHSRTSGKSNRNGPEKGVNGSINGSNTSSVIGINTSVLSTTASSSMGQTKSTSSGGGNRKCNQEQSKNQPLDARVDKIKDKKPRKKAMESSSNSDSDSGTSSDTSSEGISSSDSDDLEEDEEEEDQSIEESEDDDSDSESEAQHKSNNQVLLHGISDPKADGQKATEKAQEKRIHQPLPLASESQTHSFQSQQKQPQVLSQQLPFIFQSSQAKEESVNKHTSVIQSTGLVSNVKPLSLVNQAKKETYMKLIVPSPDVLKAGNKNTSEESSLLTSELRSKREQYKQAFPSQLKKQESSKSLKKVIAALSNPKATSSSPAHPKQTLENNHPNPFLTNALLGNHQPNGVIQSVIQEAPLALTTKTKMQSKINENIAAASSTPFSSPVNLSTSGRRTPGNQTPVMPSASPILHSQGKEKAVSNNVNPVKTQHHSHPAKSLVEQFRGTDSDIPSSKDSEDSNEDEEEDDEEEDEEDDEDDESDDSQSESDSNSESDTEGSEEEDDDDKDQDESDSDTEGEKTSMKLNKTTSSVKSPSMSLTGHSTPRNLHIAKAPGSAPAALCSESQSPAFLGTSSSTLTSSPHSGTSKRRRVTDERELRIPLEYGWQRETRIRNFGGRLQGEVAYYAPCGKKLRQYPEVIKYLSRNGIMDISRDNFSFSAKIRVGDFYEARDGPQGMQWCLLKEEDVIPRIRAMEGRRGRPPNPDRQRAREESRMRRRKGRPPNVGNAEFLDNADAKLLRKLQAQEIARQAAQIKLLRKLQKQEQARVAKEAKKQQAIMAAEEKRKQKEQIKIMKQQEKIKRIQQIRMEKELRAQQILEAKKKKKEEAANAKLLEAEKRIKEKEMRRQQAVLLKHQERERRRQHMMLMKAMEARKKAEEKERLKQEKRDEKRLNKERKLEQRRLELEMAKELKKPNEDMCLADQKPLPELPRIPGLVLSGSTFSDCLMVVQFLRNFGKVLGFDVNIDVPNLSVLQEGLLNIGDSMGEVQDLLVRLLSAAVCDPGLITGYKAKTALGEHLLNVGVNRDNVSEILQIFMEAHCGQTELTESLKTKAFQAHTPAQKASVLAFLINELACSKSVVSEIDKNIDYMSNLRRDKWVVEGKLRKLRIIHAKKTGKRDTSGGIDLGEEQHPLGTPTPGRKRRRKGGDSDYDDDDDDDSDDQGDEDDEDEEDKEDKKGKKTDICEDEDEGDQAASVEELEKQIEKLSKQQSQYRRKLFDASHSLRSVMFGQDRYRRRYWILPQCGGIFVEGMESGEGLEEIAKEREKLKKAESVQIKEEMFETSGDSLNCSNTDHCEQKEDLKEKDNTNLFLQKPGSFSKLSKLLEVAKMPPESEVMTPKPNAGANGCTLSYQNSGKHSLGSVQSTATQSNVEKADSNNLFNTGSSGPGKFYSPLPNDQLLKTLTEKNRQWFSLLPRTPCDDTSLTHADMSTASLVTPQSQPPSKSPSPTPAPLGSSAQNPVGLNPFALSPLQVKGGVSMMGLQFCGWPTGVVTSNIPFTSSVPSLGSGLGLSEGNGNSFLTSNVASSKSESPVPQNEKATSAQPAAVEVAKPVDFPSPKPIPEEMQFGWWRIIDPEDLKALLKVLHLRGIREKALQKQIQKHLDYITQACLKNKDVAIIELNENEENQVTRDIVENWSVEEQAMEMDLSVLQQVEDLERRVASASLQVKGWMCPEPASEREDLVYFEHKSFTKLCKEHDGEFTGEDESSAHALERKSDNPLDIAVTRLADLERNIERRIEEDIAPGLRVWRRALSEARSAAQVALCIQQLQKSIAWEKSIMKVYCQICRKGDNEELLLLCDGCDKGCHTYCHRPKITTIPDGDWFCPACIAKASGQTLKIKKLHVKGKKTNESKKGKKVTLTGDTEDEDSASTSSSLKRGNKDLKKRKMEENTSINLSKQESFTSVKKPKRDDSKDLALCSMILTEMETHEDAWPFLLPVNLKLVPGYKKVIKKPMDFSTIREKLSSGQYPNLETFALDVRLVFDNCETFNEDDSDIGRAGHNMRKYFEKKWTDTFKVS
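AlphaScreen displacement: compounds (up to 110uM) incubated 30 min at room temperature with a preformed 50 nM BAZ2B/50 nM biotinylated H3K14Ac peptide complex in PBS pH 7.4 with Tween-20. Donor and acceptor beads at 10 ug/mL final added, 20 min light-protected before reading.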
PI5P4K alpha inh = inhibitors of human PI5P4K alpha | PI5P4Kalpha enzyme, ADP-Glo luminescence, 60 min; hits give low values | P48426 | 330,000 tested, 1.2% active | AID 652105 | max response, %; active means max response of -50% or lower; inconclusive means between -30% and -50%; inactive means -30% or higher; further: value at the top dose of about 77 µM; on the % scale 0 is the no-effect control and ±100 the full control effect
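ADP-Glo luminescence end-point read after a 60 min room-temperature kinase reaction of PI5P4Kalpha plus substrate, initiated with ATP at 5 microM final. Buffer: 0.038 M HEPES pH 7.4, EGTA, 0.1% CHAPS, 5% DMSO.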
G9a inh = G9a (human) methyltransferase inhibition; Q96KQ7; G9a H3K9 monomethylation, AlphaScreen, 2 h; Potency, µM (titrated, usually from 102 µM), without a hit: top-dose activity, negative = inhibition, actives largely listed as inhibitors; 350,000 tested, 8.8% active; further: potency means the concentration at half of the fitted maximal effect; on the % scale 0 is the no-effect control and ±100 the full control effect; nearly all actives have a fitted effect of over 75% in size
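AlphaScreen detection with an anti-monomethyl H3K9 antibody quantified product after a 2 h room-temperature reaction containing 500 nM biotinylated H3K9 peptide, 20 µM SAM and 20 nM enzyme, which had been preincubated 15 min with compound.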
JMJD2A Tudor inh = blocks the human JMJD2A Tudor domain. 390,000 tested, 4.4% active. Potency, µM (titrated, usually from 114 µM), for the others: at the highest dose activity change, negative = inhibition, hits mostly inhibitors. O75164. AlphaScreen JMJD2A-Tudor / H3K4me3 peptide binding; further: potency means the concentration at half of the fitted maximal effect; on the % scale 0 is the no-effect control and ±100 the full control effect; nearly all actives have a fitted effect of over 50% in size
PLK1 PBD inh = PLK1 (human) polo-box domain binding inhibition; Plk1 PBD binding of FITC phosphopeptide, fluorescence polarization; Potency, µM, for the others: max response, negative = inhibition, actives largely listed as inhibitors; 360,000 tested, 2.8% active; further: potency means the concentration at half of the fitted maximal effect; series mostly up to about 57 µM; on the % scale 0 is the no-effect control and ±100 the full control effect; nearly all actives have a fitted effect of over 65% in size
An asterisk follows results filed as active; ? = inconclusive; · = not tested or not shown; [ ] = dose if it differs, or a comment. Compounds with a hit are over-represented: about 12% of the library has one in this group of screens. Unless noted, the call rests on the fitted dose curve; in most records, active means well fitted curve in the direction sought with a large enough effect; inconclusive means small, poorly fitted or top-dose-only effect, or another doubt; inactive means no such curve, though single readings can be large; an effect the other way counts as inactive or inconclusive.

SMILES	HP1b binding inh	BAZ2B block	PI5P4K alpha inh	G9a inh	JMJD2A Tudor inh	PLK1 PBD inh
Cc1cccc(NC(=S)NNC(=O)c2ccc3c(c2)OCO3)c1	24.7%	-9.7%	-7.6	44.7µM*	-24.3%	-8.1%
COc1ccc2c(c1)C(c1ccccc1OC)CC(=O)O2 (configuration not stated)	·	·	·	35.5µM*	·	·
Nc1nc(SCC(=O)N2CCCCC2)[nH]c(=O)c1NC(=O)c1ccccc1F	42.9%	-15.2%	-6.2	6.5%	-2.1%	-6.9%
O=C(CN1CCN(S(=O)(=O)c2ccccc2)CC1)Nc1ccc(N2CCOCC2)cc1	19.2%	-5.4%	-23.4	?	-9.0%	-7.5%
COCCN=C1NC(=O)C(CC(=O)Nc2cccc(Cl)c2C)S1 (configuration not stated)	28.3%	1.7%	-0.4	50.1µM*	-12.1%	-4.0%
COc1ccc(-c2[nH]ncc2CN2CCCN(c3ccccc3)CC2)c(F)c1	-8.4%	?	9.1	?	?	-6.4%
CCN1CCN(S(=O)(=O)c2ccc(S(=O)(=O)NC3CC3)cc2)CC1	27.5%	-14.2%	-10.7	50.1µM*	-4.5%	-0.9%
Cc1ccc(C)c(OCCCC(=O)Nc2ccc(N3CCOCC3)cc2)c1	·	?	·	39.8µM*	·	·
COc1ccccc1OCCNC(=O)CNC(=O)c1ccc(C(C)(C)C)cc1	-2.8%	1.9%	-1.5	-10.6%[2.33 µM]	-17.0%	-11.1%
Cc1cccc(C2c3[nH]c4ccccc4c3CCN2C(=O)c2cc3c([nH]c2=O)CCCC3)n1 (configuration not stated)	-10.1%	44.7µM*	0.9	-8.4%[12.7 µM]	?	-2.9%
CCCOc1ccc(Cc2c(COCC)[nH]c(=S)[nH]c2=O)cc1	3.4%	-15.8%	-21.4	44.7µM*	-20.3%	?
C=CCOc1ccc(C2NC(=S)NC3=C2CCc2ccccc23)cc1 (configuration not stated)	-0.3%	?	7.4	22.4µM*	?	?
O=c1[nH]c(CN2CCN(CCO)CC2)nc2ccccc12	39.7%	-2.2%	5.8	20.1%[59 µM]	-8.2%	-1.8%
COCCN1CCn2c(nc3cc(Nc4nnc(C)c5ccccc45)ccc32)C1	33.7%	?	-6.1	?	89.1µM*	-8.7%
C[C@H](NC(=O)c1ccco1)C(=O)NCCc1ccc(S(N)(=O)=O)cc1	37.1%	3.5%	0.9	?	-11.5%	-13.4%
Cc1nc(NC(=O)COC(=O)C2CC2C)c(Cl)cc1Cl (configuration not stated)	40.0%	·	2.9	·	6.0%	2.0%
Cc1ccc(CC2(C)C(=O)Nc3c(Cl)cccc32)cc1 (configuration not stated)	·	·	0.1	·	·	-3.5%
Cc1nnnn1/C(=C\c1ccccc1)C(=O)OCC(=O)NC1CCCCC1	9.1%	11.0%	3.2	50.1µM*	-15.2%	-20.8%
CCNC(=S)N1CCN(C(=O)C(Cc2ccccc2)NC(C)=O)CC1 (configuration not stated)	39.1%	-36.2%	4.6	14.5%[59 µM]	-11.6%	-1.8%
CC1(C(=O)NS(=O)(=O)C2CC2)CCCN(C(=O)c2ccc(C(F)(F)F)cc2)C1 (configuration not stated)	·	·	0.1	·	·	-0.7%
COc1ccc(CCNC(=O)C2COc3ccccc3C2)cc1OC (configuration not stated)	19.5%[57 µM]	2.5%	·	1.8%[59 µM]	-5.8%	·
Cc1ccc(/C=N/N2CCN(Cc3ccccc3)CC2)o1	-2.5%	?	·	20µM*	-33.1%	-7.5%
Cc1ccc(N=Cc2nc(-c3ccco3)oc2O)cc1	-10.7%	·	·	0.7%[59 µM]	?	-2.0%
CCOc1ccc(CCNC(=O)CCc2cn(Cc3ccc(F)cc3)c3ccccc23)cc1	-2.4%	-37.5%	·	-4.9%[59 µM]	-24.2%	·
COc1ccc2cc(CNc3ccccc3)c(=O)n(CC(=O)Nc3ccc(C)cc3C)c2c1	24.3%	-31.3%	·	-1.5%[59 µM]	-10.3%	·
CNC(=S)NCc1ccc2[nH]c3c(c2c1)CCCC3	-0.5%	44.7µM*	-3.9	39.8µM*	-29.6%	-9.5%
NC(=S)NNc1c(F)c(F)c(F)c(F)c1F	?	-20.5%	-54.1*	35.5µM*	?	26.7µM*
